# Test results from PubChem BioAssay AID1578 (Sanford-Burnham Center for Chemical Genomics, 2009).
# Values joined by “and” are separate entries in the source; they are usually repeats but may differ in a detail not shown here. Identical values can stand only once. Among all 290,000 compounds or so, about 3,000 (1%) were called active. This is one part of a sample in which actives are shown more often than they occur. Cut-off read from the data, not from the text of the source: active = inhibition mostly above about 36% (no sharp cut-off); inactive = mostly below about 34%. The source holds several records for some structures; these can differ, active in one and inactive in another.
# Experiment: inhibition of NOD1-driven NF-kB reporter – cell-based, luminescence, uHTS, primary screen (AID 1578);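 note: HEK-293T reporter cells stimulated with the NOD1 agonist gamma-tri-DAP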
# Details: NOD1-driven NF-kB luciferase reporter cells, at 4 µM, stronger effect = higher value
row,Structure (SMILES),inhibition
1,CCC(C)C12CN3CCN(CC(C)(C3)C1=O)C2 (stereo not given),4.3% (inactive)
2,CC(=O)OC(C)(C)/C=C/C(=O)[C@](C)(O)[C@H]1[C@H](O)C[C@@]2(C)[C@@H]3CC=C4[C@H](C[C@H](O)C(=O)C4(C)C)[C@]3(C)C(=O)C[C@]12C,92.6% (active)
3,CN(C)C(=O)Oc1ccc2c(c1)O/C(=C\c1cccc([N+](=O)[O-])c1)C2=O,-9.1% (inactive)
4,Cc1ccc2cc(C=C(C#N)C#N)c(Cl)nc2c1,72.2% (active)
5,CCOc1cc2c(cc1OCC)-n1cccc1C(c1ccc(OC)cc1)NC2 (stereo not given),-5.9% (inactive)
6,c1cncc(C2Nc3cccc4cccc(c34)N2)c1,54.6% (active) and -3.4% (inactive)
7,CCCCN1C(=O)/C(=C/C=C/c2ccco2)C(=O)NC1=S,-32.6% (inactive)
8,O=C(CNC(=O)OCc1ccccc1)NCC(=O)Nc1ccc(Br)cc1C(=O)c1ccccc1,22% (inactive)
9,CCOC(=O)Cc1csc(NC(=O)c2c(O)c3ccccc3n(CCC(C)C)c2=O)n1,-27.7% (inactive)
10,CCNC(=O)[C@H]1O[C@@H](n2cnc3c(N)ncnc32)[C@H](O)[C@@H]1O,-5.6% (inactive)
11,COC(=O)c1ccc(NC(=O)CSc2nc3ccc(N4C(=O)C5C6C=CC(C6)C5C4=O)cc3s2)cc1 (stereo not given),104% (active)
12,CCN(CC)S(=O)(=O)c1ccc(C(=O)NC2CN3CCC2CC3)cc1 (stereo not given),7.1% (inactive)
13,O=C1NC(=O)C(=Cc2ccc3ccccc3c2)C(=O)N1,-4.2% (inactive)
14,CCN1C(=O)C(=C/C=C/c2ccco2)C(=O)N(CC)C1=S,-25.5% (inactive)
15,CC[C@@]1(O)C(=O)OCc2c1cc1n(c2=O)Cc2cc3c(NC(=O)CN)cccc3nc2-1,7.7% (inactive)
16,CCCCOP(=O)(OCCCC)/C(C#N)=C(/C)O,-14.2% (inactive)
17,Cc1ccc(CN2CCCC(C(=O)c3sccc3C)C2)o1 (stereo not given),-19.5% (inactive)
18,O=C(/C=C/c1ccc2c(c1)OCO2)c1c(O)n(CCC2=CCCCC2)c(=O)[nH]c1=O,34.4% (inactive)
19,CCc1ccc(N2C(=O)NC(=O)/C(=C\C=C\c3ccco3)C2=O)cc1,89.4% (active)
20,CCCCn1c(O)c(C(C)=NCCCn2ccnc2)c(=O)[nH]c1=O,-5.8% (inactive)
21,O=C1NC(=O)C(=Cc2ccc(Sc3ccccc3)o2)C(=O)N1,1.7% (inactive)
22,CCCCCn1c(=O)c(C(=O)Nc2nc(CC(=O)OCC)cs2)c(O)c2ccccc21,-28.8% (inactive)
23,Cc1cc(C)cc(N2C(=O)NC(=O)/C(=C\C=C\c3ccco3)C2=O)c1,67.1% (inactive)
24,Cc1ccsc1C(=O)C1CCCN(Cc2cnc(N(C)C)s2)C1 (stereo not given),-26.4% (inactive)

row,Structure (SMILES),inhibition
1,Cn1cc(/C=C2\C(=O)NC(=O)N(c3ccccc3)C2=O)c2ccccc21,-3.2% (inactive)
2,Cc1cccc(CN2CCCN(Cc3ccc(Cl)cc3)S2(=O)=O)c1,2.2% (inactive)
3,COCc1ccc(CN2CCCC(C(=O)c3sccc3C)C2)o1 (stereo not given),-44.8% (inactive)
4,O=C(CSC1c2ccccc2-c2ccccc21)N/N=C/c1ccccc1,14.7% (inactive)
5,O=S(=O)(c1ccc(Cl)cc1)N1CN2CCN(C2)C1,-10.2% (inactive)
6,O=C1NC(=O)N(Cc2ccccc2)C(=O)/C1=C\C=C\c1ccco1,61.5% (active)
7,Cc1cc(C)n2nc(C)[n+](C)c2n1,-17.4% (inactive)
8,O=C1NC(=S)NC(=O)C1=Cc1cccc2cc3ccccc3cc12,59.4% (active)
9,CC(=O)c1cn(Cc2ccccc2C#N)c2ccccc12,78% (active)
10,C[C@@H]1C[C@H]2OC(=O)C3(CO3)[C@H]2[C@H](O)[C@]2(C)C(=O)C3OC3[C@@H]12 (stereo not given in full),65.6% (active)
11,CC(=O)c1c(O)n(-c2cccc(Cl)c2)c(=O)[nH]c1=O (tested in a mixture with another compound),1.2% (inactive)
12,CCCCCCn1c(=O)c(C(=O)Nc2ccncc2)c(O)c2ccccc21,63.9% (active)
13,COC(=O)C(C)Oc1cc(C)cc2oc(=O)c3c(c12)CCCC3 (stereo not given),-9.2% (inactive)
14,C/C(=C\c1ccc(N(C)C)cc1)[N+](=O)[O-],41.9% (inactive)
15,O=C1NC(=O)N(c2ccccc2)C(=O)/C1=C/c1ccoc1,-13.5% (inactive)
16,NC1=C([N+](=O)[O-])C(c2ccc3c(c2)OCO3)c2c(c3ccccc3oc2=O)O1 (stereo not given),-6% (inactive)
17,CC(=O)OC(C)(C)/C=C/C(=O)C(C)(O)C1[C@H](O)C[C@@]2(C)C3CC=C4C(CC[C@@H](O)C4(C)C)[C@]3(CO)C(=O)C[C@]12C (stereo not given in full),12% (inactive)
18,CC(=O)Nc1ccc(CC(=O)N2CCN(Cc3ccccc3)CC2)cc1,25.2% (inactive)
19,Oc1cccc(/C=N/NP(=S)(c2ccccc2)c2ccccc2)c1,-0.8% (inactive)
20,CC12CC[C@H]3[C@@H](CCC4(O)C[C@H](O)CCC34/C=N/NC(=O)c3ccccc3Cl)C1(O)CCC2C1=CC(=O)OC1 (stereo not given in full),3% (inactive)
21,Cc1ccc(N2C(=O)NC(=O)/C(=C/C=C/c3ccco3)C2=O)cc1,87.4% (active)
22,CN(C)c1ccc(C=C(C#N)C#N)cc1,-35.8% (inactive)
23,O=c1cccc2n1CC1CC2CN(C(c2cccc(F)c2)c2sc3ncnn3c2O)C1 (stereo not given),-12.7% (inactive)
24,CCC(=O)c1cn(Cc2ccccc2C#N)c2ccccc12,8.5% (inactive)

row,Structure (SMILES),inhibition
1,Cc1ncc(CN2CCCC(C(=O)c3sccc3C)C2)s1 (stereo not given),-24.9% (inactive)
2,O=C(Nc1cccc(Cl)c1)c1c(O)c2c(n(Cc3ccccc3)c1=O)CCCC2,-38.5% (inactive)
3,CN(Cc1ccccc1)Cc1ccccc1OC(=O)N(C)C,2.4% (inactive)
4,CC(C)CN1CCN(Cc2ccc(C(F)(F)F)cc2)CC1CCO (stereo not given),-10.4% (inactive)
5,CCCCCCNC(=O)N[C@@H](Cc1ccc(O)cc1)C(=O)NCCC[C@H]1CN2C(=NC[C@H]2C)N1CC1CCC1,2.9% (inactive)
6,CN(C)c1ccc(/C=C/C=C2/C(=O)NC(=O)N(c3ccccc3)C2=O)cc1,80.9% (active)
7,O=[N+]([O-])c1ccc(N2CCNCC2)cc1Sc1ccccn1,-12.4% (inactive)
8,CN1CCN(c2nc([N+](=O)[O-])nn2C)CC1,-15.4% (inactive)
9,CCOc1cc2c(cc1OCC)-n1cccc1C(c1ccccc1OC)NC2 (stereo not given),4.7% (inactive)
10,CC(C)n1c(O)c(C2c3cc(Cl)ccc3Oc3[nH]c(=O)n(C(C)C)c(=O)c32)c(=O)[nH]c1=O (stereo not given),61.3% (active)
11,C[C@H]1C[C@@H](C)C(=O)[C@@H]([C@H](O)CC2CC(=O)NC(=O)C2)C1,88% (active)
12,COCCOC(=O)C1=C(N)Oc2c(c(=O)oc3ccccc23)C1c1ccncc1 (stereo not given),-14.2% (inactive)
13,CCCCOC(=O)C1=C(N)OC2=C(C(=O)CCC2)[C@]12C(=O)N(C)c1ccccc12,2.2% (inactive)
14,O=[N+]([O-])c1ccc(C2[C@H]3C(c4ccccc4)=NC4(CCCC4)N23)cc1 (stereo not given in full),-19.9% (inactive)
15,CC1CCN(S(=O)(=O)c2ccc(NN=C(C#N)C#N)cc2)CC1,-29.8% (inactive)
16,c1ccc(-c2cc(-c3ccccc3)[n+](-c3ccccc3)c(-c3ccccc3)c2)cc1,65.7% (active)
17,O=Cc1cn(Cc2c(F)cccc2Cl)c2ccccc12,66% (active)
18,CCCCCCCCN=Cc1c(O)[nH]c(=O)[nH]c1=O,-1.5% (inactive)
19,CN1C(=O)C(=Cc2cn(CC#N)c3ccccc23)C(=O)N(C)C1=O,1.8% (inactive)
20,Cc1cc(=O)oc2cc(OCC(=O)N3CCC(C(=O)O)(c4ccccc4)CC3)ccc12,-7.5% (inactive)
21,CC1=CC2/C=C(\C)CCC(O)C(O)/C=C/C(=O)C23C(=O)NC(CC(C)C)C3C1C (stereo not given),90.7% (active)
22,CCOc1ccc(-n2c(O)c(C=Nc3ccc(NC(C)=O)cc3)c(=O)[nH]c2=O)cc1,-7.1% (inactive)
23,Nc1ccccc1-[n+]1c(-c2ccccc2)cc(-c2ccccc2)cc1-c1ccccc1,-5.4% (inactive)
24,Cc1cc(C=C2C(=O)NC(=S)NC2=O)c(C)n1C1CCCC1,24.9% (inactive)

row,Structure (SMILES),inhibition
1,C[C@]12CC[C@H]3C(CCC4(O)CC(O)CC[C@]34C=O)C1=CC[C@H]2c1ccc(=O)oc1 (stereo not given in full),60.3% (active)
2,CCN(CC)CCN=Cc1c(O)n(Cc2ccco2)c(=O)[nH]c1=O,-5.5% (inactive)
3,CCOC(=O)c1c(C)n(Cc2ccc3c(c2)OCO3)c2ccc(O)cc12,-7.9% (inactive)
4,O=C(Cc1ccccc1)Oc1cccc(-n2cnnn2)c1,-14.2% (inactive)
5,CCn1cc(C(=O)NCc2ccccc2)c2ccccc21,-16.6% (inactive)
6,C/C1=C\[C@@H](C)C/C=C/[C@H]2[C@@H]3O[C@]3(C)[C@@H](C)[C@H]3[C@H](Cc4c[nH]c5ccccc45)NC(=O)[C@]32C(=O)/C=C/C(=O)[C@@H]1O,-3.4% (inactive)
7,COC(=O)c1c(C)n(Cc2ccc3c(c2)OCO3)c2ccc(O)cc12,48.3% (active)
8,CCCCCn1c(=O)c(C(=O)Nc2cccc(C)c2)c(O)c2ccccc21,-15.2% (inactive)
9,O=C1NC(c2cccnc2)Nc2sc3c(c21)CCCC3 (stereo not given),-24.5% (inactive)
10,C=CCn1c(O)c(/C(C)=N/N2CCCCCC2)c(=O)[nH]c1=O,-6.9% (inactive)
11,CCOC(=O)CCN=Cc1c(O)n(-c2ccc(Br)cc2)c(=O)[nH]c1=O,-27.1% (inactive)
12,Cc1ccc(-c2cc(-c3ccc(C)cc3)[n+](C)o2)cc1,26.6% (inactive)
13,Cc1ccccc1NC(=O)CCl,18.4% (inactive)
14,CCOC(=O)C1=C(N)OC2=C(C(=O)CCC2)C12C(=O)N(C)c1ccccc12 (stereo not given),-7.5% (inactive)
15,COc1ccccc1N1CCN(Cc2ccccc2Cl)CC1,-17.2% (inactive)
16,O=Cc1cn(Cc2ccccc2F)c2ccccc12,30.3% (inactive)
17,Cc1ccc(N2C(=O)CC(=O)NC2=O)cc1,-5.6% (inactive)
18,O=C(NC(Cc1cnc[nH]1)C(=O)O)c1ccccc1 (stereo not given),-20.8% (inactive)
19,O=Cc1cn(Cc2ccc(F)cc2)c2ccccc12,6.2% (inactive)
20,CCN(CC)CCCN=Cc1c(O)n(CCc2ccc(F)cc2)c(=O)[nH]c1=O,19.7% (inactive)
21,CCCCn1c(=O)c(C(=O)Nc2ccccc2)c(O)c2ccccc21,14.3% (inactive)
22,Cc1ccsc1C(=O)C1CCCN(Cc2cnc(N3CCOCC3)s2)C1 (stereo not given),46.6% (active)
23,COCCCN=Cc1c(O)[nH]c(=S)[nH]c1=O,-7.3% (inactive)
